# PubChem BioAssay AID686978 (National Center for Advancing Translational Sciences (NCATS), 2013)
# Among all 420,000 compounds or so, about 64,000 (15%) were called active. About 27% were inconclusive and are not listed. A selection follows. Values without a mark were called inactive. Calls follow the shape of the dose curve; as a rule, active = well fitted inhibition curve with a large enough effect; inconclusive = small, poorly fitted or top-dose-only effect; inactive = flat fitted curve, though single readings scatter.
# Assay: qHTS for Inhibitors of human tyrosyl-DNA phosphodiesterase 1 (TDP1): qHTS in cells in absence of CPT; also: nearly all actives have a fitted effect of over 55% in size
# Settings: DT40 Tdp1-/- hTDP1 cells, no CPT, ATP luminescence, 48 h; activity change, negative = growth inhibition: at 46.2 µM (top of the series)
# Method in brief: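 Growth kinetics read by CellTiter-Glo luminescence after ≥48 hr at 37 °C. Cells: DT40 Tdp1-/- stably carrying human TDP1, 400 per well, compound exposure in the absence of CPT (DMSO vehicle).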
# % is scaled to controls: 0 for no effect and ±100 for the full control effect; potency is read from the fitted curve at half-maximal effect.
SMILES,"activity change, negative = growth inhibition [%]",Potency
CCC(C)N(C(=O)Cn1nc(C)c([N+](=O)[O-])c1C)C1CCS(=O)(=O)C1 (centres undefined),-0.177,–
O=C(O)/C=C/c1ccc(S(=O)(=O)N2CCCCCC2)cc1,-0.963,–
COc1cccc(-c2nc3nc(C)cc(C)n3c2NC2CCCCC2)c1,–,20.6 µM (active)
O=C(O)CCN1C(=O)CC2(CCCCC2)C1=O,-15.2,–
O=C(NCc1ccc(F)cc1)c1cc(C2CCCCN2C(=O)C2CCCCC2)on1 (centres undefined),–,23.1 µM (active)
C=CC[C@@H](CC(=O)NCCO)C(=O)N[C@H](C)COC(=O)[C@@H](CC=C)CC(=O)OC(C)(C)C,-7.37,–
Cc1ccc(C(=O)NCCN2CCOCC2)cc1C,-4.96,–
Cc1cccc(NC(=O)c2ccccc2NC(=O)C(C)(C)C)n1,-13.1,–
COc1ccc(C2OCC3(CO2)SC(=O)NC3=O)cc1OC (centres undefined),-5.98,–
Cc1ccc(Nc2c3c(nc4ccccc24)CCC3)cc1,–,18.4 µM (active)
CCOc1ccc(C(C)=O)cc1COC(=O)CNC(=O)c1cccs1,-6.35,–
Cc1ccc(NC(=O)c2ccco2)cc1,-4.11,–
O=C1/C(=C/c2ccc3c(c2)OCO3)Oc2cc(OCC(=O)N3CC(O)C[C@H]3C(=O)O)ccc21 (some centres undefined),-0.893,–
O=C(Nc1ccc(N2CCOCC2)c(Cl)c1)c1ccc(S(=O)(=O)N2CCOCC2)cc1,–,14.6 µM (active)
O=S(=O)(NCCc1ccc(Cl)cc1)c1cccs1,-21.2,–
CC(C)(C)CC(C)(C)NCC(O)COCCOc1ccc(Br)cc1 (centres undefined),–,2.31 µM (active)
Cn1c(=O)c2c(nc(SCCNS(=O)(=O)c3ccccc3)n2C)n(C)c1=O,-27.8,–
NNC(=O)COc1ccc(C2SCCS2)cc1,1.8,–
Cc1ccc(C(=O)N2CCC(n3nccc3NC(=O)Nc3cccc(F)c3)CC2)cn1,10.4,–
Cc1ccc(-c2cc(-c3coc4ccccc4c3=O)c3c(n2)-c2cc(Cl)ccc2OC3)cc1,-9.37,–
COC(=O)C1(C(=O)OC)C/C=C\CN(S(=O)(=O)c2ccccc2[N+](=O)[O-])CCC1,–,16.4 µM (active)
COC(=O)C1(C)NC(c2ccc(F)cc2)C2C(=O)N(c3ccccc3)C(=O)C21 (centres undefined),17.9,–

SMILES,"activity change, negative = growth inhibition [%]",Potency
CC1CCCCC1NC(=O)/C(C#N)=C/C=C/c1ccccc1[N+](=O)[O-] (centres undefined),–,9.2 µM (active)
CN(C)Cc1c(C(=O)N/N=C/c2ccccc2OCc2ccc(F)cc2)nnn1-c1nonc1N,7.5,–
O=C(c1ccc(Cl)c(Cl)c1)N1CCCC1,-8.49,–
COc1nc(NC2CCCCC2)nc(N2CCCCCC2)n1,–,12.6 µM (active)
NC(=O)N/N=C\c1cccs1,3.85,–
CC(=O)N1CCN(C(=O)c2cccc(S(=O)(=O)Nc3ccc(C)cc3)c2)CC1,-4.18,–
CCOC(=O)C1=CC[C@@H](c2ccncc2)N(S(=O)(=O)c2ccc(C)cc2)C1,–,23.1 µM (active)
COc1cc(C2CC(=O)Oc3cc(OC)c(OC)c(OC)c32)cc(OC)c1OC (centres undefined),-15.9,–
Cc1ccc(NC(=O)CCNS(=O)(=O)c2ccc3c(c2)oc(=O)n3C)cc1C,-11.2,–
Cc1ccc(CNC(=O)CCNS(=O)(=O)c2cccc3nonc23)cc1,-8.67,–
CC1=CC2=NC(=O)CC(C)(C(=O)N(CC(=O)NC(C)(C)C)Cc3ccccc3)N2C=C1 (centres undefined),-4.59,–
CCCCC(c1nnnn1CS(=O)(=O)c1ccc(C)cc1)N1CCC(C(N)=O)CC1 (centres undefined),-20.1,–
C#CC(CCN1CCCCC1)(OC)c1ccccc1 (centres undefined),-0.836,–
CCCCN(CC)C(=S)Nc1ccc2nc3n(c(=O)c2c1)CCCCC3,-23.6,–
COc1ccc(NC(=O)C2CCC(CNS(=O)(=O)c3csc(C(N)=O)c3)CC2)cc1OC (centres undefined),18.6,–
C[C@@H]1C(c2ccc(F)cc2)=NN(c2ccc(Br)cc2)[C@H]1C(=O)N1CCOC1=O,–,20.6 µM (active)
CS(=O)(=O)c1ccc2nc(NC(=O)CN3CCCCCC3)sc2c1,-4.58,–
Cn1cc(C2OC(=O)c3ccccc32)c2ccccc21 (centres undefined),-28.3,–
Cc1cc(C)n(-c2c(F)c(F)c(COC(=O)c3ccccc3)c(F)c2F)n1,-20.9,–
Cc1ccc(NC(=O)NCC(c2cccnc2)N2CCOCC2)cc1 (centres undefined),6.95,–
CCOc1ccc(-n2c(C)nc3c(cnn3-c3ccc(C)cc3)c2=O)cc1,–,5.8 µM (active)
O=S(=O)(Nc1ncccn1)c1ccc(NS(=O)(=O)c2cccc(Cl)c2Cl)cc1,-12.9,–

SMILES,"activity change, negative = growth inhibition [%]",Potency
COCCCN1C(=O)C(=O)/C(=C(/O)c2ccc(S(=O)(=O)N3CCOCC3)cc2)C1c1ccc(F)cc1 (centres undefined),17.4,–
COC(=O)c1cn(-c2ccccc2)nc1-c1cccnc1,0.365,–
O=C(CCc1ccccc1)Nc1cccc(-c2nnc(-c3ccco3)o2)c1,–,16.4 µM (active)
O=C(Nc1cc(S(=O)(=O)N2CCOCC2)ccc1OCC(F)(F)F)c1ccc(N2CCCC2=O)cc1,-18.2,–
Cc1cc(=O)c2cc(C(=O)Nc3cccc(C)c3C)ccc2[nH]1,-15.6,–
CCc1nn(CC(=O)N2CCN(c3cc(C)ccc3C)CC2)c(=O)c2cc3occc3n12,-16.9,–
COc1ccc(NC(=O)C2=C(C)NC(=O)NC2c2ccccc2[N+](=O)[O-])cc1 (centres undefined),-13.5,–
CN(CCO)C(=O)c1nc[nH]c1C(=O)N(C)Cc1ccccc1,-22,–
Cn1sc(=O)c2cc(S(=O)(=O)NC3CC3)ccc21,–,10.3 µM (active)
CC(C)(C)c1ccc(C(=O)N2CCC(c3nc(-c4ccc(S(=O)(=O)N5CCCC5)cc4)no3)CC2)cc1,–,20.6 µM (active)
Cc1cc(C(=O)O)c(S(C)(=O)=O)s1,0.116,–
CCCc1nn2c(=O)cc(COC(=O)c3ccc(NC(=O)C(C)Oc4ccccc4)cc3)nc2s1 (centres undefined),-11.2,–
CC(C)[C@H](NC(=O)N1CCn2c1nc1ccccc12)C(=O)NC1CC1,-17.3,–
COc1ccccc1N1CCN(S(=O)(=O)c2ccc(Cl)cc2)CC1,-14.6,–
COc1ccc(/C=C(\NC(=O)c2ccccc2)C(=O)NCCN2CCOCC2)cc1OC,-21.7,–
O=C(c1cc(S(=O)(=O)N2CCOCC2)ccc1Cl)N1CCOCC1,-1.42,–
COC(C[C@H](O)CC(=O)COCc1ccccc1)OC,-13.3,–
C=C1C(=O)OC2C1CCC(C)=CCCC1(C)OC21 (centres undefined),–,3.26 µM (active)
COc1cc(-c2cc3n(C)c(C)c(CCC(=O)Nc4ccc(F)cc4)c(=O)n3n2)cc(OC)c1OC,-24,–
CC(C)(C)OC(=O)N/N=C/c1ccc(C(=O)O)cc1,-1.61,–
